Assay results published in PubChem BioAssay (Tox21).
Results filed as inconclusive are left out. The source made the active and inactive calls. Unless noted, the call rests on the fitted dose curve; in most records, active means well fitted curve in the direction sought with a large enough effect in the repeat runs; inconclusive means weak or mixed curves; inactive means no such curve, though single readings can be large; an effect the other way counts as inactive or inconclusive.

Assays:
[1] = target: Peroxisome proliferator-activated receptor gamma (Homo sapiens) (UniProt P37231); assay: qHTS assay to identify small molecule antagonists of the peroxisome proliferator-activated receptor gamma (PPARg) signaling pathway (AID 743191; calls by dose curve; further: series mostly up to about 63 µM; nearly all actives have a fitted effect of over 30% in size)
Outline: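 GeneBLAzer PPARg UAS-bla HEK293H cells carrying a UAS-driven beta-lactamase reporter were plated at 3000 cells/well, preincubated 5 h at 37C, then given compound for 17 h at 37C; LiveBLAzer B/G FRET substrate was read after 1 h at room temperature.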

[2] = qHTS assay to identify small molecule antagonists of the peroxisome proliferator-activated receptor gamma (PPARg) signaling pathway - cell viability counter screen (AID 743194); further: nearly all actives have a fitted effect of over 55% in size
Outline: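 PPARg-UAS-bla HEK293H cells were plated, rested 5 h at 37 C, then treated with compounds plus rosiglitazone (50 nM final) for 17 h at 37 C; viability was then read by CellTiter-Glo luminescence after 30 min at room temperature.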

[3] = qHTS assay for small molecule agonists of the antioxidant response element (ARE) signaling pathway (AID 743202; active means well fitted activation curve with a large enough effect in the signal ratio in the repeat runs, not every such curve was filed as active; the % refers to the signal ratio)
Outline: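 Steps: seed ARE-bla HepG2 cells (2,000/well); incubate 5 h at 37 C; add compounds by pin tool; incubate 16 h at 37 C; add FRET substrate; read fluorescence after 2 h at RT.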

[4] = qHTS assay for small molecule agonists of the antioxidant response element (ARE) signaling pathway - cell viability counter screen (AID 743203; calls by dose curve; further: nearly all actives have a fitted effect of over 55% in size)
Outline: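 Cytotoxicity was tested in parallel with the ARE reporter screen. ARE-bla HepG2 cells were exposed to compounds for 16 hrs, and viability was taken from CellTiter-Glo luminescence.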

[5] = qHTS assay for small molecule activators of the heat shock response signaling pathway - cell viability counter screen (AID 743209); further: nearly all actives have a fitted effect of over 50% in size
Outline: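 Cytotoxicity counter screen run in parallel with the HSE beta-lactamase reporter, using the same wells. HeLa HSE-bla cells received compound for 5 h at 37 C; ATP-based CellTiter-Glo luminescence was measured after 30 min at room temperature.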

[6] = qHTS assay for small molecule activators of the heat shock response signaling pathway (AID 743210; active means well fitted activation curve with a large enough effect in the signal ratio in the repeat runs, with a control signal flat, not every such curve was filed as active; the % refers to the signal ratio;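 further: HeLa cells with beta-lactamase reporter driven by heat shock elements; series mostly up to about 63 µM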)
Outline: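 Activation of heat shock element-controlled beta-lactamase expression is measured in HeLa cells by LiveBLAzer FRET fluorescence, with compound exposure lasting 5 h at 37 C and substrate loading 2.5 h at room temperature.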

[7] = qHTS assay to identify small molecule agonists of the peroxisome proliferator-activated receptor delta (PPARd) signaling pathway - cell viability counter screen (AID 743211); further: nearly all actives have a fitted effect of over 55% in size
Outline: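 Viability was measured as CellTiter-Glo luminescence (30 min, room temperature) in the same wells as the beta-lactamase readout. GeneBLAzer PPARd UAS-bla HEK293H cells received compound after 5 h plating and were incubated 17 h at 37 C.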

[8] = qHTS assay to identify small molecule antagonists of the peroxisome proliferator-activated receptor delta (PPARd) signaling pathway - cell viability counter screen (AID 743213); further: nearly all actives have a fitted effect of over 50% in size
Outline: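 In this counter screen, HEK293H cells carrying a UAS-beta-lactamase reporter are co-treated with test compounds and 300 nM L165041 (final) for 17 h at 37 C; cell viability is quantified by CellTiter-Glo luminescence.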

[9] = qHTS assay to identify small molecule agonists of the farnesoid-X-receptor (FXR) signaling pathway - cell viability counter screen (AID 743218); further: nearly all actives have a fitted effect of over 45% in size
Outline: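 Cells were seeded, left 5 h at 37 C and 5% CO2, then dosed with compound in DMSO for 16 h. After the beta-lactamase FRET read, CellTiter-Glo was added and luminescence measured 30 min later.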

[10] = qHTS assay to identify small molecule antagonists of the farnesoid-X-receptor (FXR) signaling pathway - cell viability counter screen (AID 743221; active means well fitted cell-killing curve with a large enough effect in the repeat runs, not every such curve was filed as active; further: nearly all actives have a fitted effect of over 50% in size)
Outline: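 Cytotoxicity counter screen run in the FXR-bla reporter wells: HEK 293T cells exposed to compound with 50 uM (final) chenodeoxycholic acid for 16 h, 37 C, then viability measured by CellTiter-Glo luminescence after 30 min, room temperature.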

[11] = target: Vitamin D3 receptor (Homo sapiens) (UniProt P11473); assay: qHTS assay to identify small molecule antagonists of the vitamin D receptor (VDR) signaling pathway (AID 743223; active means well fitted inhibition curve with a large enough effect in the signal ratio in the repeat runs, not every such curve was filed as active; the % refers to the signal ratio)
Outline: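 Antagonist mode: compound added to VDR-bla cells alongside agonist 1alpha,25-dihydroxyvitamin D3 (3 nM final), incubation 16 h at 37C. Read-out is LiveBLAzer FRET fluorescence, 2 h at room temperature.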

[12] = qHTS assay to identify small molecule agonists of the vitamin D receptor (VDR) signaling pathway - cell viability counter screen (AID 743224); further: series mostly up to about 63 µM; nearly all actives have a fitted effect of over 50% in size
Outline: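 Cells: VDR-bla, 2,000/well, settled 4 h. Treatment: compounds in DMSO, 16 h, 37C/5% CO2. Readout: CellTiter-Glo luminescence after 30 min RT.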

[13] = target: Vitamin D3 receptor (Homo sapiens) (UniProt P11473); assay: qHTS assay to identify small molecule agonists of the vitamin D receptor (VDR) signaling pathway (AID 743222; calls by dose curve)
Outline: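 Cells carrying a VDR-driven beta-lactamase reporter are seeded at 2,000 per well and rested 4 h. Compounds in DMSO are added for 16 h at 37C, and FRET substrate fluorescence is measured after 2 h at room temperature.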

[14] = target: Peroxisome proliferator-activated receptor delta (Homo sapiens) (UniProt Q03181); assay: qHTS assay to identify small molecule agonists of the peroxisome proliferator-activated receptor delta (PPARd) signaling pathway (AID 743212; calls by dose curve)
Outline: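 Cells expressing a UAS-driven beta-lactamase reporter (PPARd-bla HEK293H) were given test compounds after a 5 h settle and kept at 37 C. Reporter activity was then measured as FRET fluorescence using LiveBLAzer B/G substrate.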

[15] = target: Bile acid receptor (Homo sapiens) (UniProt Q96RI1); assay: qHTS assay to identify small molecule antagonists of the farnesoid-X-receptor (FXR) signaling pathway (AID 743217; active means well fitted inhibition curve with a large enough effect in the signal ratio in the repeat runs, not every such curve was filed as active; the % refers to the signal ratio)
Outline: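 Cells carrying a UAS-driven beta-lactamase reporter (GeneBLAzer FXR-UAS-bla HEK 293T) were plated and rested 5 h at 37 °C. Compounds in DMSO were added alongside chenodeoxycholic acid agonist at 50 uM final and left 16 h at 37 °C before FRET substrate readout.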

[16] = target: Bile acid receptor (Homo sapiens) (UniProt Q96RI1); assay: qHTS assay to identify small molecule agonists of the farnesoid-X-receptor (FXR) signaling pathway (AID 743220; active means well fitted activation curve with a large enough effect in the signal ratio in the repeat runs, not every such curve was filed as active; the % refers to the signal ratio)
Outline: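 FXR-UAS-bla HEK 293T cells carrying a UAS-driven beta-lactamase reporter were plated for 5 h at 37C/5% CO2, then exposed to DMSO-dissolved Tox21 10K compounds for 16 h at 37C. A LiveBLAzer B/G FRET substrate was loaded for 2 h at room temperature before fluorescence reading.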

[17] = qHTS assay to identify small molecule that activate the aryl hydrocarbon receptor (AhR) signaling pathway - cell viability counter screen (AID 743086);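 further: HepG2 liver cells carrying the AhR DRE luciferase reporter; series mostly up to about 70 µM; nearly all actives have a fitted effect of over 45% in size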
Outline: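 HepG2-AhR-luc (HG2L7.5c1) cells, 4000/well, were preincubated 5 h at 37C, exposed to compound in qHTS format for 24 hr at 37C, then given CellTiter-Fluor for 30 min; viability was read as fluorescence in the reporter wells.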

[18] = target: Peroxisome proliferator-activated receptor delta (Homo sapiens) (UniProt Q03181); assay: qHTS assay to identify small molecule antagonists of the peroxisome proliferator-activated receptor delta (PPARd) signaling pathway (AID 743215; active means well fitted inhibition curve with a large enough effect in the signal ratio in the repeat runs, not every such curve was filed as active; the % refers to the signal ratio;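 further: cells stimulated with agonist L165041 at 300 nM final during compound exposure; series mostly up to about 62 µM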)
Outline: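 Cells: HEK293H with a UAS-driven beta-lactamase reporter responsive to PPARd. Compounds were co-added with L165041 (300 nM, final) and incubated 17 h at 37 C before a 2 h room-temperature FRET substrate step and fluorescence reading.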

Measured: Potency

Peroxisome proliferator-activated receptor delta (Homo sapiens), sequence (Q03181 whole entry, looked up): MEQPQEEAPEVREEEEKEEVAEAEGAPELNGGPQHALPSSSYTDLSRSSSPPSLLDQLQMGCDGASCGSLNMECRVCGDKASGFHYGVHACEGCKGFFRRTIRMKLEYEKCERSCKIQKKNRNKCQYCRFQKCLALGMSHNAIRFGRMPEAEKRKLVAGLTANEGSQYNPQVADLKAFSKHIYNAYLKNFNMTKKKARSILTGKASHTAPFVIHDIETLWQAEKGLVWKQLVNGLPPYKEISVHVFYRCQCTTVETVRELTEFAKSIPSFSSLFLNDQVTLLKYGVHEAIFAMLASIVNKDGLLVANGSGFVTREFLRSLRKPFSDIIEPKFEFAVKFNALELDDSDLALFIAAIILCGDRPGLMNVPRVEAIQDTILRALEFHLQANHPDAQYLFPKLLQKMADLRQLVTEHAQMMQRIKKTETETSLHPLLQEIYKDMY
Bile acid receptor (Homo sapiens), sequence (Q96RI1 whole entry, looked up): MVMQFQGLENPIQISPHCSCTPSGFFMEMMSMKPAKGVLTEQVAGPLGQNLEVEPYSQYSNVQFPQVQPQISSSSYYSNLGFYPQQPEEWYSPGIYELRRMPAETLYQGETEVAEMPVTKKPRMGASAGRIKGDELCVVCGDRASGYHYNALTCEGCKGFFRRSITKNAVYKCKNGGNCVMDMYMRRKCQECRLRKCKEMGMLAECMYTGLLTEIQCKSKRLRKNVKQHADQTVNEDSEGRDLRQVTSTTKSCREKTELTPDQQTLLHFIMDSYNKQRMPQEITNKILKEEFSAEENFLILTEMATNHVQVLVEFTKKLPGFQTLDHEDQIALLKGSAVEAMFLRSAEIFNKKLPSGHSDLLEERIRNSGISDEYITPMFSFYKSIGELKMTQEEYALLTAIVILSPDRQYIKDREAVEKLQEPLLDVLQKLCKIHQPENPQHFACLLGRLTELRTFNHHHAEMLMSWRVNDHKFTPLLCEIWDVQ
Vitamin D3 receptor (Homo sapiens), sequence (P11473 whole entry, looked up): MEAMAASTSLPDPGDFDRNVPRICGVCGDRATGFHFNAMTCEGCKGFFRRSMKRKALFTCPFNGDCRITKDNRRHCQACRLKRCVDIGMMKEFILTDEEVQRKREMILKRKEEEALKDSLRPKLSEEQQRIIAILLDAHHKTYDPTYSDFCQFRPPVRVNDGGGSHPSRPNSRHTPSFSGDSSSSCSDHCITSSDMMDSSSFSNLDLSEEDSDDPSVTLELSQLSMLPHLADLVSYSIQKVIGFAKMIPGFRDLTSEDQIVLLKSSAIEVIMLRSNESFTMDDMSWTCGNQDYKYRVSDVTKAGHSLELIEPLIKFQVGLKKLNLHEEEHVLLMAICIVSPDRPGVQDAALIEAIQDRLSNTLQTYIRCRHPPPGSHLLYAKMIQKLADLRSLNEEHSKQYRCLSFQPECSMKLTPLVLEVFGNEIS
Peroxisome proliferator-activated receptor gamma (Homo sapiens), sequence (P37231 whole entry, looked up): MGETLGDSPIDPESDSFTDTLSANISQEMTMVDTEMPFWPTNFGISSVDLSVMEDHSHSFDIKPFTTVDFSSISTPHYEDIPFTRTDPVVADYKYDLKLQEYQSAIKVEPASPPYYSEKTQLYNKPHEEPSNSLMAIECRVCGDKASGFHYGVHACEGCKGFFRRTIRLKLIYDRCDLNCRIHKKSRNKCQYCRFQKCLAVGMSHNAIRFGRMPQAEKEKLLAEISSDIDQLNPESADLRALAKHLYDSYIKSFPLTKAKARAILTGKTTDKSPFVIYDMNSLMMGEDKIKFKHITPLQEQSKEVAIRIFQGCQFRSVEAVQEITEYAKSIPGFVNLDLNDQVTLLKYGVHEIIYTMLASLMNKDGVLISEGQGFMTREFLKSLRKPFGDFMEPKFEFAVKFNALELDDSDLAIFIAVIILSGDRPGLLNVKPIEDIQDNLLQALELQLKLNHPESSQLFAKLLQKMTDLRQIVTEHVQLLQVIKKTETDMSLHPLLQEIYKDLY

CCOC(=O)C(O)c1ccccc1 (configuration not stated)
not listed: [13] | [14] | [15] | [16] | [17] | [18]
inactive: all other assays above

COCCCN1CCC(NC(=O)c2cc(Cl)c(N)c3c2OCC3)CC1
not listed: [4] | [14] | [15] | [16] | [17] | [18]
inactive: all other assays above

C[C@@H]1C[C@H]2[C@@H]3CCC4=CC(=O)C=C[C@]4(C)[C@@]3(F)[C@@H](O)C[C@]2(C)[C@@]1(O)C(=O)COC(=O)c1ccncc1
inactive: [1] | [2] | [3] | [4] | [5] | [14] | [10] | [13] | [11] | [12]

CCN(CC)c1ccc(C(=C2C=CC(=[N+](CC)CC)C=C2)c2cc(S(=O)(=O)O)ccc2S(=O)(=O)[O-])cc1
not listed: [1] | [5] | [7] | [11] | [14] | [17] | [18]
inactive: all other assays above

CC1=CCCC(C)(C)C12CCC(C)O2 (configuration not stated)
inactive: [17] | [2] | [4] | [5] | [6] | [7] | [8] | [15] | [12]

CCCC(=O)Nc1ccc(O)c(C(C)=O)c1
inactive: [2] | [3] | [4] | [14] | [18] | [9] | [10] | [12]
